Source: PubChem BioAssay AID720513 (Broad Institute, 2013)
Screen size: about 2,100 compounds; about 480 (23%) were called active. Inconclusive results (about 5%) are left out.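 How the source made its calls: active means fitted curve reaches 40% activation at or below the top valid concentration, in every replicate test; inconclusive means replicate tests disagree on the call; inactive means the rest, including activity in the opposite direction.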 These entries were drawn from the full list. Potency and affinity values are given separately.

assay: PGC1a acetylation increase, cellular AlphaLISA – cell-based, cherry-picked samples, set 6, dose response (AID 720513); details: U2OS PGC1a acetylation AlphaLISA, overnight, 0 = neutral, -100 = inhibitor control; series mostly up to 19.5 µM;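 further: cells made to overexpress flag tagged PGC1a plus GCN5 acetyltransferase by viral infection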

outcome, inactive:
Cc1cc(C)cc(C(=O)Nc2ccc3[nH]c(=O)[nH]c3c2)c1
COc1cccc(N2CCN(c3ncnc4c3[nH]c3ccc(F)cc34)CC2C)c1 (centres undefined)
C=CCOc1ccccc1CNc1ccc2[nH]c(=O)[nH]c2c1
O=C(C[C@H]1C=C[C@H](NC(=O)Nc2ccc(C(F)(F)F)cc2)[C@@H](CO)O1)NCc1ccccn1
COc1ccc(S(=O)(=O)N2CCN(C(=O)c3cccs3)CC2)cc1OC
O=C(Cc1ccccc1)N1N=C(c2ccncc2)CC1(O)C(F)(F)F (centres undefined)
CC(=O)c1cccc(-n2nnnc2SCC(=O)NNC(=O)C(C)C)c1
C[C@H](CO)N1C[C@H](C)[C@H](CN(C)S(=O)(=O)c2ccc(F)cc2)Oc2ncc(-c3cccc(C(=O)N(C)C)c3)cc2C1=O
Cc1nonc1NC(=O)CSc1nc(C2CCCCC2)nc2ccccc12
CC(C)(CO)CNc1ccn2nccc2n1
Cc1cccc(C)c1NC(=O)CS(=O)CC(=O)Nc1ccc(F)cc1F (centres undefined)
O=C(CSC1=NS(=O)(=O)c2ccccc2N1)Nc1ccc(F)cc1
O=C1C=CCCN1C(=O)/C=C/c1cccc(Br)c1
Cn1nnnc1Sc1ncnc2scc(-c3ccc(C#N)cc3)c12
O=C(c1cccs1)N(Cc1ccccn1)Cc1ccco1
COc1ccc2cc(CN(Cc3ccco3)C(c3nnnn3C3CCCCC3)C(C)C)c(=O)[nH]c2c1 (centres undefined)
COCCN(C(=O)COC(=O)Cc1cccc(OC)c1)c1c(N)n(Cc2ccccc2)c(=O)[nH]c1=O
O=C1CCCc2ccccc2N1Cc1ccc(Cl)cc1Cl
CCN(C(=O)CSc1nnc(-c2cccs2)n1N)c1c(N)n(Cc2ccccc2)c(=O)[nH]c1=O
CCOC(=O)CSc1nnc(-c2ccc(OC)cc2)n1CC
CC1(C)CC2(CCO1)OC(=O)CC2C(=O)Nc1cccc2ccccc12 (centres undefined)
CO[C@H]1CN(C)C(=O)c2cc(NC(=O)c3ccccc3F)ccc2OC[C@@H](C)N(C(C)=O)C[C@@H]1C
COc1ccc(C(=O)Nc2ccc3c4c(cccc24)CC3)cc1
CCN(CC)c1ccc(NC(=O)c2ccc(NC(=O)C3CCCO3)cc2)c(C)c1 (centres undefined)
O=C(NCCN1CCOCC1)c1ccc(=O)oc1
CC(C)CNC(=O)c1coc(=O)c(Br)c1
O=C(OCCCN1CCCCC1)c1ccc(O)cc1
Cc1ccc(S(=O)(=O)N(C)c2ccc(OC(C)C(=O)N3CCCC3)cc2)cc1C (centres undefined)
OC[C@@H]1[C@@H](c2ccc(C#CC3CCCC3)cc2)[C@H]2CN(CCC(F)(F)F)CCCCN12
C[C@H]1CN([C@@H](C)CO)C(=O)c2cccc(NC(=O)Nc3ccc(C(F)(F)F)cc3)c2O[C@H]1CN(C)C(=O)Nc1cccc2ccccc12
C[C@@H]1CN([C@@H](C)CO)C(=O)c2ccccc2-c2ccccc2CO[C@@H]1CN(C)C(=O)Nc1cccc(Cl)c1Cl
C[C@@H]1CN([C@H](C)CO)C(=O)CCCn2cc(nn2)CO[C@@H]1CN(C)C(=O)Nc1cccc2ccccc12
Cc1cc2c(c(/C=C/C(=O)c3ccccc3)c1)OC1(C=C2)Oc2ccccc2C(=O)N1C (centres undefined)
N#Cc1c(N)c(C(=O)c2ccccc2)n2ccccc12
CSc1n[nH]c(NCc2ccccc2)n1
CC1(C)CC(=O)C=C(NCc2ccco2)C1
COC1(C)CN(Cc2ccccc2Br)[C@H](/C=C/c2ccccc2)[C@H](Cc2ccccc2)O1 (some centres undefined)
CCOc1ccccc1NC(=O)c1ccc2ccccc2c1
CCn1nccc1C(=O)Nc1ccccc1OC
C[C@@H]1CN([C@H](C)CO)C(=O)c2cc(C3=CCCCC3)cnc2O[C@@H]1CN(C)Cc1ccccc1
COc1ccc(C(CC(=O)Nc2ccccn2)N2Cc3ccccc3C2=O)cc1 (centres undefined)
c1ccc(-c2cc(-c3ccccc3)n3ncnc3n2)cc1
CC(C)NC(=O)Nc1ccc2c(c1)C(=O)N([C@@H](C)CO)C[C@H](C)[C@@H](CN(C)C(=O)CCC(F)(F)F)OCCCC[C@@H](C)O2
C[C@H]1CN([C@@H](C)CO)S(=O)(=O)c2ccc(C#Cc3cccnc3)cc2O[C@@H]1CN(C)CC1CCOCC1
COc1cc(NC(=O)NCc2ccco2)ccc1-c1ccc(NC(=O)NCc2ccco2)cc1OC
Cc1noc(C)c1NC(=O)N[C@H]1C=C[C@H](CC(=O)NCc2ccc(Cl)c(Cl)c2)O[C@H]1CO
CN1C(=O)c2ccccc2C(C(=O)O)C1c1cccc([N+](=O)[O-])c1 (centres undefined)
CCOC(=O)C1(Cc2cccc(F)c2)CCN(Cc2c(C)nn(CC)c2C)CC1
CCOC(=O)C1(Cc2cccc(F)c2)CCN(Cc2ccc(COC)o2)CC1
C[C@@H]1CN([C@@H](C)CO)C(=O)Cc2cc(NC(=O)CCC(F)(F)F)ccc2O[C@H]1CN(C)S(C)(=O)=O
Cn1nnnc1Sc1ncnc2scc(-c3ccc[nH]3)c12
Oc1ccc2ccccc2c1CN1CCCCC1
Cn1c(CCN2CCCCC2)nc2cc(NS(=O)(=O)c3ccccc3)ccc21
Cn1c(O)c(C(C#N)=C2N=c3ccccc3=N2)c2ccccc21
O=C(C[C@H]1CC[C@@H]2[C@H](COC[C@@H](O)CN2S(=O)(=O)c2ccc(F)cc2)O1)NCCN1CCCCC1
O=c1oc(-c2ccccc2)cc(Cl)c1Cl
Cc1noc(C)c1C(=O)Nc1nc(-c2cc(F)ccc2F)cs1
CN(C)Cc1csc(NC(=O)Nc2ccccc2-c2ccccc2)n1
CC(C)NC(=O)NCC[C@@H]1CC[C@H](NS(=O)(=O)c2ccc(-c3ccccc3)cc2)[C@@H](CO)O1
COc1ccccc1NC(=O)CCC(=O)Nc1ccccc1OC
COC(=O)c1cc(Cl)c(NS(=O)(=O)c2ccccc2)cc1OC
CCn1c(=O)c2c(cnn2C)c2ccccc21
COc1ccc(-c2nc(C#N)c(NCc3ccco3)o2)cc1
CCOc1ccc(Nc2ncnc3ccc([N+](=O)[O-])cc23)cc1
CCCNC(=O)c1nnsc1S(=O)(=O)c1ccc(Cl)cc1
Cc1cc(C)c2c(=O)[nH]n(C3CCCCCC3)c2n1
O=C(C[C@H]1C[C@@H]2c3cc(NS(=O)(=O)c4ccc(F)cc4)ccc3O[C@@H]2[C@@H](CO)O1)N1CCc2ccccc2C1
O=C(C1CC1)N1C[C@@H]2N[C@H](C1)C2c1ccc(/C=C/c2ccccc2)cc1 (some centres undefined)
O=C(C(Br)=Cc1ccccc1)c1ccccc1
Cc1ccc(C(=O)OCN2C(=O)c3ccccc3C2=O)o1
CCCCC1C(=O)N(c2ccccc2)N(c2ccc(O)cc2)C1=O (centres undefined)
O=C(Nc1nc2cc3c(cc2s1)OCCO3)c1ccncc1
C[C@@H]1CN([C@@H](C)CO)C(=O)c2cc(NS(=O)(=O)c3ccc(F)cc3)ccc2O[C@@H]1CN(C)S(=O)(=O)c1ccc(Cl)cc1
CC(C)NC(=O)Nc1ccc2c(c1)C(=O)N([C@@H](C)CO)C[C@@H](C)[C@H](CN(C)Cc1ccc(C(=O)O)cc1)OCCCC[C@H](C)O2
CCCC(=O)C1=C(O)C(C(=O)OC)C(C)(C)CC1=Nc1ccc(OC)cc1 (centres undefined)
NC(=O)c1sc2nc3c(c(-c4cccs4)c2c1N)CCCCC3
COc1ccc(S(=O)(=O)N[C@H]2CC[C@@H](CCNC(=O)c3ccccc3F)O[C@@H]2CO)cc1
O=C(Cc1ccccc1)N1CC[C@@H]2[C@H]1c1cc(C#Cc3ccccc3)ccc1N[C@@H]2CO
CCCOC(=O)c1ccc(-n2nnnc2SCC(=O)N2CCCCC2)cc1
C[C@@H]1CN([C@@H](C)CO)C(=O)c2cccc(NC(=O)Nc3ccccc3)c2O[C@H]1CN(C)S(=O)(=O)c1cccs1
CN(CC(=O)Nc1ccccc1Br)C(=O)c1cccc(S(=O)(=O)NCc2ccccc2)c1
COc1ccc(Cl)cc1NC(=O)NCC1CCN(C(=O)OC(C)(C)C)CC1
COc1ccccc1NC(=O)Cn1c(C)cc(=O)c2cccc(OC)c21
O=C(Nc1ccc(C(F)(F)F)cc1)N1C[C@@H]2N[C@H](C1)C2c1ccc(-c2ccccc2)cc1 (some centres undefined)
O=C(Nc1ccc(C(F)(F)F)cc1)N1C[C@@H]2N[C@H](C1)C2c1ccc(/C=C/c2ccccc2)cc1 (some centres undefined)
CO[C@@H]1CN(C)C(=O)c2ccc(NS(=O)(=O)CC(F)(F)F)cc2OC[C@@H](C)N(C(=O)NC(C)C)C[C@H]1C
O=C(CNC(=O)C1CCCCC1)OCC(=O)c1ccc(Cl)s1
CCOCCc1nn2c(=O)cc(CSCC(=O)Nc3cccc(C)c3C)nc2s1
CC(C)(C)NC(=O)c1ccc(Sc2ccccc2)c([N+](=O)[O-])c1
Cc1cc(=O)[nH]c(SCC(=O)c2ccc(F)c(C)c2)n1
Cc1cccc(Oc2ccccc2NC(=O)C2=COCCO2)c1
CNc1ccc2ncc(-c3ccc(OC)c(OC)c3)n2n1
COc1cc(CN2CCC(C(=O)NCCC(C)C)CC2)ccc1OCc1ccccc1
CCOc1ccc(-c2[nH]ncc2-c2ccc(OC)c(OC)c2)c(O)c1
CC(C)(C)OC(=O)NC(Cc1ccccc1)C(=O)NCCCC(=O)O (centres undefined)
C[C@@H]1CN([C@@H](C)CO)C(=O)c2cc(C3=CCCC3)cnc2O[C@@H]1CN(C)C(=O)Nc1cccc(F)c1
C[C@@H]1CN([C@H](C)CO)C(=O)CCCn2cc(nn2)CO[C@H]1CN(C)C(=O)Nc1ccc(C(F)(F)F)cc1
C[C@@H]1CN([C@H](C)CO)C(=O)CCCn2nncc2CO[C@H]1CN(C)C(=O)Nc1cccc(F)c1
CC(C)NC(=O)N(C)C[C@H]1OCCCC[C@@H](C)Oc2ccc(NC(=O)Nc3ccc(C(F)(F)F)cc3)cc2C(=O)N([C@H](C)CO)C[C@@H]1C
